Results filed as inconclusive are left out. Calls of active or inactive are those of the source. The call rests on the fitted dose curve; in most records, active means well fitted curve in the direction sought with a large enough effect; inconclusive means small, poorly fitted or top-dose-only effect, or another doubt; inactive means no such curve, though single readings can be large; an effect the other way counts as inactive or inconclusive.
Legend:
[1] = test system: Zika virus NS2B-NS3 protease; test: Primary screen GU AMC qHTS for Zika virus inhibitors (AID 1347154);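 further: 0% = no-inhibitor control and -100% = no-enzyme control; nearly all actives have a fitted effect of over 70% in size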
Summary of the method: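 Unlinked Zika NS2B hydrophilic domain/NS3 protease domain noncovalent complex (25 nM final) in 10 mM Tris-HCl pH 8.0, 0.01% Tween 20, with AMC peptide substrate. Fluorescence (ex 340, em 450 nm) change over 15 min, room temperature; percent inhibition fitted to 4-parameter Hill equation.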

[2] = Counterscreen qHTS for small molecule stabilizers of the endoplasmic reticulum resident proteome: GLuc-NoTag assay (AID 1508627);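 further: SH-SY5Y cells given compound then 100 nM thapsigargin to empty ER calcium; series mostly up to about 76 µM; 0% = thapsigargin alone and -100% = DMSO vehicle control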
Summary of the method: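 SH-SY5Y cells stably expressing constitutively secreted GLuc (no SERCaMP tag) were pre-incubated 5 h, treated with compound for 19 h, then 100 nM thapsigargin for 4 h at 37C; medium GLuc read by coelenterazine luminescence.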

[3] = Cell Viability qHTS for small molecule stabilizers of the endoplasmic reticulum resident proteome (AID 1508629); settings: cell viability counter-screen, 100 nM thapsigargin for final 4 h;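 further: human SH-SY5Y neuroblastoma cells carrying the GLuc-SERCaMP reporter; compound exposure about 46 h in total before the viability read; on the % scale 0 is the no-effect control and ±100 the full control effect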

N=C(N)SCCN=C(N)N
inactive: Potency [1] | Potency [2] | max response [3] -2.13%
